Compound activity from PubChem BioAssay.
Hits are enriched below; roughly 4.4% of the tested compounds scored in any of these assays.
PfHsp90 yeast 2 – inhibits growth of yeast expressing Plasmodium falciparum Hsp90 | S. cerevisiae expressing PfHsp90, BacTiter-Glo ATP, 48 h; yeast lacking PDR1 and PDR3 efflux regulators | 0.32% of 310,000 active | inhibition, % at 9.4 µM | AID 504621;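 active = every replicate shows inhibition above about 80%, whatever the replicate mean, limit read from the data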;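 also: 0% = DMSO neutral controls and 100% = 20 µM radicicol positive controls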
tim23-1 inh – growth inhibitors of tim23-1 mutant yeast | inhibition, % at 20 µM | S. cerevisiae tim23-1 growth, BacTiter-Glo luminescence, 24 h | 1.3% of 330,000 active;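 active = growth inhibition of the mutant yeast at or above 50%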;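 also: temperature-sensitive mutant grown at 25 °C; plate controls were DMSO-treated mutant yeast for no effect and medium wells lacking yeast for full effect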
tim10-1 inh – growth inhibitors of tim10-1 mutant yeast. inhibition, % at 20 µM. AID 463190. S. cerevisiae tim10-1 ts strain growth, BacTiter-Glo, 24 h. 2.2% of 330,000 active;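 active = inhibition of at least 40%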;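 also: mutant grown at 25 °C; 0% = DMSO wells with yeast and 100% = wells holding no yeast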
TIM10 inh – TIM10 yeast growth inhibition; S. cerevisiae TIM10 strain growth, BacTiter-Glo luminescence, 24 h; inhibition, % at 10 µM; 1.4% of 330,000 active;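 active = inhibition of 40% or more at the single tested concentration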;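 also: wild-type TIM10 isogenic control strain grown at permissive 25 °C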
SKKanGAS inh – blocks kanamycin growth of S. pyogenes SKKanGAS strain; inhibition, % at 7.5 µM; BacTiter-Glo, 6 h; 1.3% of 300,000 active;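 active = mean replicate score, as percent of positive control median, at least 50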;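 also: strain carries kanamycin resistance gene driven by streptokinase promoter and grows in 40 µg/ml kanamycin; loss of luminescence reflects streptokinase promoter inhibition or plain growth inhibition; 0% = median of DMSO wells and 100% = positive control at its reference dose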
tim23-1 conf – confirmation of tim23-1 mutant yeast growth inhibitors; 83% of 4,400 active; AID 463218; shares compounds with tim23-1 inh; S. cerevisiae tim23-1 growth, BacTiter-Glo luminescence, 24 h; inhibition, % at 20 µM;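 active = inhibition above about 39% in either of two replicate wells at 20 µM, limit read from the data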;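 also: temperature-sensitive tim23-1 mutant grown at 25 °C; 0% = DMSO wells with yeast and 100% = medium wells without yeast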
* marks the source's active call; other numbers are inactive results; ? = inconclusive; · = no result shown.

SMILES | PfHsp90 yeast 2 | tim23-1 inh | tim10-1 inh | TIM10 inh | SKKanGAS inh | tim23-1 conf
CN(CC(=O)Nc1ccc(F)cc1)CC(=O)N1CCc2ccccc21 | 21 | 29 | 37 | 18 | · | ·
CN(C(=O)CSc1cc(C(=O)c2nccn2C)c2ccccc2n1)c1ccccc1 | 5 | 50* | 17 | 29 | 7 | 41*
Cc1cccc(C(=O)NC(=S)NCc2ccccc2)c1 | -35 | 28 | 8 | 8 | 4 | ·
C/C(=N\NC(=O)CSc1ncccn1)c1ccc2c(c1)OCCO2 | -5 | 53* | -1 | -15 | -4 | 15
Cc1ccc(NC(=O)C2CCC(N3C(=O)C4CCCCC4C3=O)CC2)cc1 (stereo unspecified) | 15 | 29 | 11 | 6 | -4 | ·
O=C(/C=C/c1cccnc1)c1ccccc1O | -35 | 51* | 36 | -4 | 2 | 50*
CC1Sc2ccc(C(=O)Nc3ncccc3O)cc2NC1=O (stereo unspecified) | · | -3 | -7 | -8 | -9 | ·
Cc1ccc(C)c(Nc2nc(-c3cccnc3)cs2)c1 | -4 | 50* | 19 | 19 | -12 | 15
COc1ccccc1C(=O)NC(=S)Nc1ccc(NC(=O)c2ccco2)cc1 | -7 | -24 | -24 | -3 | ? | ·
O=C(NCCN1CCN(C(=O)c2cccc(OC(F)F)c2)CC1)c1cccc(OC(F)F)c1 | · | -4 | -6 | -7 | · | ·
COc1ccc(-c2nc(CN(CC3CCC(=O)N3)C(C)C)c(C)o2)c(C)c1C (stereo unspecified) | -1 | 16 | 22 | 21 | 12 | ·
COc1ccccc1Nc1nc(N)nc(CSC(=S)N2CCC(C)CC2)n1 | 7 | 50* | 39 | 35 | 1 | 36
CC1(C)CC2CC(C)(CN2C(=O)c2cc(-c3ccc(O)cc3)on2)C1 (stereo unspecified) | 17 | 53* | -36 | -6 | 34 | 48*
COc1ccccc1C1CC(=O)Oc2cc(C)c(Br)c(C)c21 (stereo unspecified) | -12 | 60* | 33 | 13 | · | 42*
Oc1ccc(Oc2ccc(Oc3ccc(O)cc3)cc2)cc1 | -91 | 59* | -10 | -16 | 67* | 51*
Cc1n[nH]c(C)c1N=Nc1ccc(Br)cc1 | 27 | 62* | -36 | 28 | 29 | 25
O=C(CSc1nnnn1Cc1ccccc1)c1ccc(F)cc1 | -13 | 54* | 19 | 29 | -2 | 52*
CC1CC1C(=O)Nc1nc(-c2ccccc2)cs1 (stereo unspecified) | 8 | 53* | 25 | 36 | -13 | 47*
Cc1nnc(SCC2=C(C(=O)O)N3C(=O)C(NC(=O)Cc4ccccc4)C3SC2)s1 (stereo unspecified) | 8 | 8 | 7 | -8 | · | ·
[O-][n+]1c2ccccc2c2n1CCN1CCOC21c1ccc(Cl)cc1 (stereo unspecified) | 4 | 12 | 9 | 8 | · | ·
CC1CCN(c2ccc(-c3cccs3)nn2)CC1 | 22 | 68* | 37 | 38 | 14 | 72*
O=C(O)C(Oc1ccc2ccccc2c1)c1ccccc1 (stereo unspecified) | 9 | 97* | -16 | 4 | -12 | 8
COc1cccc(NC(=O)C2CCN(c3cnccn3)CC2)c1 | 5 | 8 | -2 | 17 | -2 | ·
CCOc1cc(N2CCOCC2)c(OCC)cc1NC(=O)c1cnccn1 | · | 25 | -1 | 2 | · | ·
O=C1/C(=C\c2cccs2)N=C(c2cccs2)N1Nc1ccccc1 | -11 | 66* | 31 | 32 | -10 | 41*
SMILES | PfHsp90 yeast 2 | tim23-1 inh | tim10-1 inh | TIM10 inh | SKKanGAS inh | tim23-1 conf
C=CCN1C(=O)C2(NNc3ccccc3O2)c2ccccc21 (stereo unspecified) | -8 | 36 | 1 | 34 | 43 | ·
O=C(CCNC(=O)c1ccccc1)NNC(=O)COc1ccccc1Cl | 5 | -8 | 12 | 14 | · | ·
O=C(Nc1cc(Sc2ccccn2)cc([N+](=O)[O-])c1)c1ccc(Cl)cc1 | -15 | 2 | 2 | 2 | 38 | ·
Cc1ccc(-c2cc(-c3cccs3)[nH]n2)c(O)c1 | · | 51* | 15 | 35 | 16 | 34
Cc1cccc(NC(=O)c2cc[n+]([O-])cc2)c1C | -9 | 16 | 9 | -11 | 0 | ·
Cc1cc(C(=O)N/N=C/c2ccc([N+](=O)[O-])s2)c2ccccc2n1 | -2 | 65* | 32 | 27 | 13 | 59*
COc1ccccc1C(=O)Nc1nc2ccc(S(C)(=O)=O)cc2s1 | -7 | -8 | 33 | 10 | -8 | ·
Cc1[nH]c2ccccc2c1C(=O)/C=C/c1ccccc1 | 30 | 64* | 27 | 14 | -3 | 56*
Cc1cc(C)nc(OC(=O)c2ccc(Cl)cc2Cl)n1 | · | 74* | 27 | 4 | -6 | 67*
Cc1noc(C)c1NC(=O)N(C)C[C@H]1Oc2c(NC(=O)C3CC3)cccc2C(=O)N([C@H](C)CO)C[C@@H]1C | 3 | -5 | -4 | 0 | · | ·
CC(=O)Oc1ccc(/C=C2/CCc3ccccc3C2=O)cc1 | -8 | 60* | -11 | 31 | 35 | 51*
C[C@@]12C(=O)Nc3cc(F)c(F)cc3C(=O)N1[C@H]1c3cc(Cl)ccc3OC[C@@H]1[C@@H]2c1ccccc1 | -49 | 51* | 22 | 23 | · | 44*
O=[N+]([O-])c1cc(Br)ccc1NS(=O)(=O)c1ccccc1 | -73 | · | · | · | · | ·
Oc1c(Cl)cc(Cl)cc1CNc1ccccn1 | -30 | 52* | 4 | 10 | 5 | 49*
CCC(Oc1ccccc1)C(=O)Nc1ccccc1N1CCCC1 (stereo unspecified) | -2 | 32 | 27 | 9 | 0 | ·
CC(C)CCNc1nc(N)c([N+](=O)[O-])c(N2CCCCCC2)n1 | -33 | 50* | 21 | 26 | 30 | 32
O=C(N/N=C/c1cc([N+](=O)[O-])ccc1O)c1cc(-c2ccccc2)nc2ccccc12 | -20 | 58* | 39 | 36 | 90* | 58*
Cc1ccc(OCCNc2ccc(C(F)(F)F)cc2[N+](=O)[O-])cc1 | -38 | 7 | 3 | 1 | -5 | ·
Cc1cc(-c2nc(-c3ccc(C(C)(C)C)cc3)no2)no1 | 18 | 14 | 18 | 1 | -1 | ·
COc1cccc(NC(=O)COC(=O)CC2CC3CCC2C3)c1 (stereo unspecified) | -14 | 56* | -3 | 31 | · | 41*
CCN(CC(=O)Nc1ccc(N2CCOCC2)cc1)C(=O)Cc1ccccc1 | 7 | 0 | 15 | 10 | · | ·
Nc1ccc(Sc2cnn(-c3ccccc3)c(=O)c2Cl)cc1 | -12 | 50* | 17 | 19 | 4 | 29
CC1=Nc2ccccc2/C1=C\c1nc(-c2ccc(C(F)(F)F)cc2)oc1O | -17 | 13 | 22 | 12 | 12 | ·
Cc1ccc(S(=O)(=O)N/N=C\C=C\c2ccccc2)cc1 | 6 | 25 | 13 | 9 | -19 | ·
OC[C@@H]1[C@@H](c2ccc(F)cc2)C(c2cccc(Cl)c2)=NN1c1ccccc1 | -24 | 53* | 21 | 16 | · | 39
Cc1cccc(NC(=S)NC(=O)/C=C/c2ccco2)c1 | -20 | 21 | 4 | -26 | 3 | ·
